Assay in all cases: DAPPL (digital affinity profiling via proximity ligation, sequencing); 10 mM Tris-HCl pH 7.5, 50 mM NaCl, 1 mM DTT, 4% glycerol, room temperature, 30 min; GST-TFs on glutathione beads, 16-mer random dsDNA library, 0.1% formaldehyde crosslink after washing; high values mean tight binding
Holding throughout (conditions): protein: recombinant; tags: N-terminal GST; dsDNA, one strand shown

For one test, the target named is T1, ETV2 (Homo sapiens, UniProt O00321 1-342).
T1 sequence: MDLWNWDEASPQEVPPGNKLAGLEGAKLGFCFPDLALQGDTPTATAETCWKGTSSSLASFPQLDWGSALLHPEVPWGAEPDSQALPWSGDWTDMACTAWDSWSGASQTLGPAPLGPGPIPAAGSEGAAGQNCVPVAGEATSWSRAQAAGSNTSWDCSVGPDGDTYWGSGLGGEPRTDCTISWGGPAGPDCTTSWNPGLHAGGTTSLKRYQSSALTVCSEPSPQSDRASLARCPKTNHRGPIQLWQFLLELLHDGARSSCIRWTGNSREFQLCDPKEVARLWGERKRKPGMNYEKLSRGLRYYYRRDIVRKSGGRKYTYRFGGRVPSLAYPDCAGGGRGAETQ
Summed up:
(§1)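 GST fusions of human transcription factors were expressed in yeast and captured with glutathione beads. Once given DNA barcodes and pooled alongside a tag-only sample, they were incubated for 30 min at room temperature with 200 nmole of a random double-stranded 16-mer DNA library in Tris/NaCl/DTT/glycerol buffer, then washed, crosslinked (0.1% formaldehyde), proximity-ligated, PCR-amplified and sequenced on an Illumina NextSeq500. The binding signal of each hexamer is its read frequency for a factor divided by its frequency for the tag-only sample.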

The target of the next test is T2, ELF3 (Homo sapiens, UniProt P78545 1-371).
T2 sequence: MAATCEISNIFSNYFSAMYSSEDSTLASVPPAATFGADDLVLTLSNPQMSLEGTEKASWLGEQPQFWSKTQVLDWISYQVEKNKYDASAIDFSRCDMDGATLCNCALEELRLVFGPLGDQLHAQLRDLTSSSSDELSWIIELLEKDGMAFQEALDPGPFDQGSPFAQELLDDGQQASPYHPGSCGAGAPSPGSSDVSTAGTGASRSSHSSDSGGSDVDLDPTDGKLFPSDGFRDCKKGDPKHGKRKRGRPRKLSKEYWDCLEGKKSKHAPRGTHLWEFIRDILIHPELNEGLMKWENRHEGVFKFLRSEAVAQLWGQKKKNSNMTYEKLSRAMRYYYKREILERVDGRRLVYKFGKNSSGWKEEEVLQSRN
Summed up: as §1

The target of another test is ETV1 (Homo sapiens, UniProt P50549 1-477). The gist of the method: as §1
A further test concerns the target T3, ERF (Homo sapiens, UniProt P50548 1-548).
T3 sequence: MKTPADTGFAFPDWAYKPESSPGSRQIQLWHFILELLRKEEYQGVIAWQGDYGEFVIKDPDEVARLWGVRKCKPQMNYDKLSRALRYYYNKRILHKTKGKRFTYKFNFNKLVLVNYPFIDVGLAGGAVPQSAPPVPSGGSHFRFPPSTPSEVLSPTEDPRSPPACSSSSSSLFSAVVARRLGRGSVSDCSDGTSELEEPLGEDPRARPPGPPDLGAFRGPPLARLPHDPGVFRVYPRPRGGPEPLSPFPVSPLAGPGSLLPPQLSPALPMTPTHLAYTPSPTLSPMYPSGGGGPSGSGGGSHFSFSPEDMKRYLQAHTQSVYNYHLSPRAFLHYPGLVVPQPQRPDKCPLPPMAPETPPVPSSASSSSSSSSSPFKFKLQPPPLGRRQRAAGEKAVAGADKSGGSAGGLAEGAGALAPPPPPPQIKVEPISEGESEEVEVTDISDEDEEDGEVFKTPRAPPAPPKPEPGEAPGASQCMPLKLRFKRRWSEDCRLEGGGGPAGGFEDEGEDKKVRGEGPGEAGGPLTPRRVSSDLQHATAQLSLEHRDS
The gist of the method:
as §1

The target in a further test is T4, ETV3L (Homo sapiens, UniProt Q6ZN32 1-361).
T4 sequence: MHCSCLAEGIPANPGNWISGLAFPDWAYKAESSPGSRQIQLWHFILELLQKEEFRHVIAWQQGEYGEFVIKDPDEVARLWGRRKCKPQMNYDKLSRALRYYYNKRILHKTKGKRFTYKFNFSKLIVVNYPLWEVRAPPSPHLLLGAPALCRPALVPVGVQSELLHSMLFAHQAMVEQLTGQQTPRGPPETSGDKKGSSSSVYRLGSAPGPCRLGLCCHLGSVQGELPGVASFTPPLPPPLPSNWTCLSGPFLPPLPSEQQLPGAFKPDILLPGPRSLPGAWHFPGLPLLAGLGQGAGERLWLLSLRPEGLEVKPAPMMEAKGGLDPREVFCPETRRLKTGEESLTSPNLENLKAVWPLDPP
The gist of the method: as §1

Another test concerns the target T5, ETS2 (Homo sapiens, UniProt P15036 1-469).
T5 sequence: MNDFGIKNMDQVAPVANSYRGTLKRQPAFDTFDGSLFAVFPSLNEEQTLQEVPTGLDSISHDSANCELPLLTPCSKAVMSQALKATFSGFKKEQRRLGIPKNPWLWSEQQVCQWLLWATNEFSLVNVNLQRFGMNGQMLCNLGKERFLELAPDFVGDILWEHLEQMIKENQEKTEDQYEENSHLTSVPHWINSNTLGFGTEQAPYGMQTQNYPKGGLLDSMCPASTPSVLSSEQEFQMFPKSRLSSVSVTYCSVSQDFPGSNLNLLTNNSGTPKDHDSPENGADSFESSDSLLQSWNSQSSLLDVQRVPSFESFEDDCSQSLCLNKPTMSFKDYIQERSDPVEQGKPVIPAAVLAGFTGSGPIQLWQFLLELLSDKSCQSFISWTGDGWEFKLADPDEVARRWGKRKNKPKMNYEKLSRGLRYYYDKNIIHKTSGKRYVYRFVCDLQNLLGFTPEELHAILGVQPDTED
The gist of the method: as §1

A further test deals with T6, SPDEF (Homo sapiens, UniProt O95238 1-335).
T6 sequence: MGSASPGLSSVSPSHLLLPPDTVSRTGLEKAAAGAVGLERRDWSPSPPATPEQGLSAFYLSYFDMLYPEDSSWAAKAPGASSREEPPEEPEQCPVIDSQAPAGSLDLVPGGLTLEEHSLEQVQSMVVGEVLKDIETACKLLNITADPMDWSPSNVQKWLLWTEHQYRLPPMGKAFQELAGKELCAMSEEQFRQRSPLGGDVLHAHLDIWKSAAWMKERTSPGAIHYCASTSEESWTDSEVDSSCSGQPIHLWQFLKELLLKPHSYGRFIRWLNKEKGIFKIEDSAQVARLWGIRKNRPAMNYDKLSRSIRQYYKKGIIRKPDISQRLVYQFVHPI
Summed up: as §1

For another test, the target named is T7, ETV7 (Homo sapiens, UniProt Q9Y603 1-341).
T7 sequence: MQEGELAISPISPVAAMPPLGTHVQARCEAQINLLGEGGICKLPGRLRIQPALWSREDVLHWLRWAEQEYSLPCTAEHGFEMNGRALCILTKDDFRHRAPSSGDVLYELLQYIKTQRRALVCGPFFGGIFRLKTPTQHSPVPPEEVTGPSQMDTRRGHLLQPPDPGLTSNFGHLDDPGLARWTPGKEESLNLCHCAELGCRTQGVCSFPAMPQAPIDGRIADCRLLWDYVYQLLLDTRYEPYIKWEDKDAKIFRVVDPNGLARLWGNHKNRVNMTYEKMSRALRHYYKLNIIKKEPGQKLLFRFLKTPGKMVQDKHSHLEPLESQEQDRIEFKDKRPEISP
The gist of the method: as §1

The target of the next test is T8, ETV3 (Homo sapiens, UniProt P41162-2 1-143).
T8 sequence: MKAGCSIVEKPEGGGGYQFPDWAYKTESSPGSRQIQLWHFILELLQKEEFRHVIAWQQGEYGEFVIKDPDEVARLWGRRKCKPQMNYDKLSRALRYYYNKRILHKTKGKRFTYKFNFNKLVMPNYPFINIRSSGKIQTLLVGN
The gist of the method: as §1

The target in the next test is ETV6 (Homo sapiens, UniProt P41212 1-452). The gist of the method:
as §1

The results in this text go back to paper PMC7862700, “An all-to-all approach to the identification of sequence-specific readers for epigenetic DNA modifications on cytosine”.

ETV1, sequence (P50549 whole entry): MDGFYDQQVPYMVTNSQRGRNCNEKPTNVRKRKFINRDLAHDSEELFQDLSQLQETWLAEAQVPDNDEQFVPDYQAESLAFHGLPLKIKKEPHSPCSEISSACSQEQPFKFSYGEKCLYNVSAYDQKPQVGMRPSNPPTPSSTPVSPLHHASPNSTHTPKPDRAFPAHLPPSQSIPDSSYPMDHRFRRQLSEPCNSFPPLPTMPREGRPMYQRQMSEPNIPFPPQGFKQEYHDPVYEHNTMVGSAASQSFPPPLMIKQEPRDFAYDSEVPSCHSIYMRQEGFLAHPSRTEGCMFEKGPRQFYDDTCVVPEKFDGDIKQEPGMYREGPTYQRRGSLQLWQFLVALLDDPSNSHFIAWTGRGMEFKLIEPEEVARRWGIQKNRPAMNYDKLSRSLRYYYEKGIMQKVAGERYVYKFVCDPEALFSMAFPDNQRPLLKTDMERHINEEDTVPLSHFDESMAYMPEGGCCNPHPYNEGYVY
ETV6, sequence (P41212 whole entry): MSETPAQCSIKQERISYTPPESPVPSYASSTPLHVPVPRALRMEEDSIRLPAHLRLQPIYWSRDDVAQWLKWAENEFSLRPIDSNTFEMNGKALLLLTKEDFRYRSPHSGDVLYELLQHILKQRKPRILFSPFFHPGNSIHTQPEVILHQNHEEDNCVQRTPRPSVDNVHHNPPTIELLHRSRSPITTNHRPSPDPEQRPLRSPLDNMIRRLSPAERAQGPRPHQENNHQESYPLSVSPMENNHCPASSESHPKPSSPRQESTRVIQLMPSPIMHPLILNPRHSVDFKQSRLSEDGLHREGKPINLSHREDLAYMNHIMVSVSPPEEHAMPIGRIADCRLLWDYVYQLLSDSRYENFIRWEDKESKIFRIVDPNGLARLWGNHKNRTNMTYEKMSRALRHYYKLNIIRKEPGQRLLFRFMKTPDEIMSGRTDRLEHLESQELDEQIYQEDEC

On to CATGAC, for which the binding signal with ETV2 is 1.3 fold enrichment (6-mer frequency, TF over GST control); with ELF3, 1.15 fold enrichment (6-mer frequency, TF over GST control); with ETV1, 1.13 fold enrichment (6-mer frequency, TF over GST control); in the test with ERF, 1.18 fold enrichment (6-mer frequency, TF over GST control); with ETV3L it was 1.13 fold enrichment (6-mer frequency, TF over GST control); in the test with ETS2, 1.2 fold enrichment (6-mer frequency, TF over GST control). Further, the binding signal with SPDEF is 1.2 fold enrichment (6-mer frequency, TF over GST control); in the test with ETV7, 1.11 fold enrichment (6-mer frequency, TF over GST control); with ETV3, 1.13 fold enrichment (6-mer frequency, TF over GST control); with ETV6, 1.18 fold enrichment (6-mer frequency, TF over GST control).
